Details in all cases: mRNA level, 48 h; actives raise or lower the signal
Read-out in test [1]: growth arrest and DNA damage 45 (GADD45B), GADD45B (gene 4616)
The test is described as follows: LTEA_HepaRG_GADD45B: Life Technologies and Expression Analysis (LTEA) Assay for growth arrest and DNA damage 45 (GADD45B) using HepaRG (AID 2283461). A digest of the protocol: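 Differentiated HepaRG cells, plated 48 h then switched to serum-free induction medium, were exposed 48 h in duplicate to eight half-log concentrations from 100 uM in 0.5% DMSO; mRNA quantified by qRT-PCR, normalized to ACTB/GAPDH/POLR2A, bidirectional fit versus DMSO.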

Read-out in test [2]: ABC Transporter (ABCC3), ABCC3 (gene 8714)
Nature of the test: LTEA_HepaRG_ABCC3: Life Technologies and Expression Analysis (LTEA) Assay for ABC Transporter (ABCC3) using HepaRG (AID 2283462). A digest of the protocol:
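HepaRG cells in serum-free induction medium were exposed for 48 h in duplicate to 8-point half-log concentrations topping at 100 uM in 0.5% DMSO. ABCC3 mRNA was measured by qRT-PCR normalized to ACTB, GAPDH and POLR2A, with bidirectional fitting versus DMSO.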

Read-out in test [3]: ABC Transporter (ABCC2), ABCC2 (gene 1244)
The test is described as follows: LTEA_HepaRG_ABCC2: Life Technologies and Expression Analysis (LTEA) Assay for ABC Transporter (ABCC2) using HepaRG (AID 2283464). A digest of the protocol: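 HepaRG cells were plated 48 h, switched to serum-free induction medium, then exposed in duplicate for 48 h to 8 concentrations (top 100 uM, half-log steps, 0.5% DMSO). ABCC2 mRNA was measured by qRT-PCR normalized to ACTB/GAPDH/POLR2A; bidirectional fitting versus DMSO.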

Read-out in test [4]: Broad substrate specificity ATP-binding cassette transporter ABCG2 (Homo sapiens) (UniProt Q9UNQ0)
Nature of the test: LTEA_HepaRG_ABCG2: Life Technologies and Expression Analysis (LTEA) Assay for ABC Transporter (ABCG2) using HepaRG (AID 2283465). A digest of the protocol:
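HepaRG, 48 h exposure, 8-pt half-log series from 100 uM, 0.5% DMSO vehicle, duplicates. Readout: ABCG2 transcript by qRT-PCR (Fluidigm array), housekeeping-normalized; bidirectional curve fit relative to DMSO baseline.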

Read-out in test [5]: Peroxisomal acyl-coenzyme A oxidase 1 (ACOX1) gene, ACOX1 (gene 51)
Nature of the test: LTEA_HepaRG_ACOX1: Life Technologies and Expression Analysis (LTEA) Assay for Peroxisomal acyl-coenzyme A oxidase 1 (ACOX1) gene using HepaRG (AID 2283467). A digest of the protocol: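 HepaRG, 48 h chemical exposure, 8-pt half-log series from 100 uM top, 0.5% DMSO vehicle, duplicates. Readout: ACOX1 mRNA by Fluidigm qRT-PCR, housekeeping-normalized; bidirectional fit vs DMSO baseline.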

Read-out in test [6]: Alkaline Phosphatase, Placental (ALPP) gene, ALPP (gene 250)
The test is described as follows: LTEA_HepaRG_ALPP: Life Technologies and Expression Analysis (LTEA) Assay for Alkaline Phosphatase, Placental (ALPP) gene using HepaRG (AID 2283468). A digest of the protocol: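 Differentiated human HepaRG cells were plated and cultured 48 h, then exposed in duplicate for 48 h in serum-free induction medium to eight half-log concentrations from 100 uM in 0.5% DMSO. ALPP mRNA was measured by TaqMan qRT-PCR, normalized to ACTB, GAPDH, POLR2A.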

Read-out in test [7]: Bcl-2 (BAD) gene, BAD (gene 572)
The test is described as follows: LTEA_HepaRG_BAD: Life Technologies and Expression Analysis (LTEA) Assay for Bcl-2 (BAD) gene using HepaRG (AID 2283469). A digest of the protocol:
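HepaRG, 48 h exposure, 8-pt half-log curve from 100 uM in 0.5% DMSO, duplicates. Readout: TaqMan qRT-PCR for BAD mRNA, housekeeping-normalised (ACTB/GAPDH/POLR2A); gain or loss fitted against DMSO baseline.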

Read-out in test [8]: Bcl-2 (BAX) gene, BAX (gene 581)
Nature of the test: LTEA_HepaRG_BAX: Life Technologies and Expression Analysis (LTEA) Assay for Bcl-2 (BAX) gene using HepaRG (AID 2283470). A digest of the protocol:
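qRT-PCR read-out of BAX mRNA, normalized to three housekeeping genes, after 48 h chemical exposure of human HepaRG cells in serum-free induction medium; eight-point half-log series, top 100 uM, 0.5% DMSO vehicle; bidirectional fit versus DMSO.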

One may read the AC50 as the concentration at which the activity in the assay is half-maximal.

The source made the active and inactive calls. The calls were made as follows: active = hit-call score of the fitted dose curve at least 0.9, where 1 is the maximum; inactive = score below 0.9.

Chain of Broad substrate specificity ATP-binding cassette transporter ABCG2 (Homo sapiens) (Q9UNQ0 whole entry, looked up): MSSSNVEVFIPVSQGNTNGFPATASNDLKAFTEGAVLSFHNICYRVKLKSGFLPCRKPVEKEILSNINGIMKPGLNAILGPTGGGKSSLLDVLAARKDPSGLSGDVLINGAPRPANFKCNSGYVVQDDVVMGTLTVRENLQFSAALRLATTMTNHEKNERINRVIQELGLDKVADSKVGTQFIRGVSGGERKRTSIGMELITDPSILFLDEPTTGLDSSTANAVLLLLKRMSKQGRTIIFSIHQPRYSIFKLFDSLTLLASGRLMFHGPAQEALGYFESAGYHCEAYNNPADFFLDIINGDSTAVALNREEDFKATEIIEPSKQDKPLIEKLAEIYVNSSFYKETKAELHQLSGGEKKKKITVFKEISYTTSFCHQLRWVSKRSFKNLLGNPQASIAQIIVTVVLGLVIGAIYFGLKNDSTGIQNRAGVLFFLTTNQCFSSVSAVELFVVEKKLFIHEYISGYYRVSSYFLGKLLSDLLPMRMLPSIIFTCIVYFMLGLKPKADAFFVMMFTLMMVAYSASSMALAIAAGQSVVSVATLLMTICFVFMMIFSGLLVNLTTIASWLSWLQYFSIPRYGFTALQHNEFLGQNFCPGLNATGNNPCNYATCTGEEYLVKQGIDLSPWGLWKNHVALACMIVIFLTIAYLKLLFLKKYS

As for `COc1nc(NC(C)C)nc(NC(C)C)n1`, the compound was classed as inactive in test [1], in test [2], in test [3], in test [4], in test [5] and in test [6]. Further, the result in test [7] and in test [8] was inactive.
As to `CNC(=S)S`, the outcome in test [1], in test [2], in test [3], in test [4], in test [5] and in test [6] was inactive. Also, the compound was called inactive in test [7] and in test [8].
For `C#CCOS(=O)OC1CCCCC1Oc1ccc(C(C)(C)C)cc1` (centres undefined), the AC50 is 14.9 µM (active) in test [1], 23.6 µM (active) in test [3], 50 µM (active) in test [4] and 29.1 µM (active) in test [5]. In addition, the call in test [2], in test [6], in test [7] and in test [8] was inactive.
As for `CS/C(C)=N/OC(=O)N(C)SN(C)C(=O)O/N=C(\C)SC`, the result in test [1], in test [2], in test [3], in test [4], in test [5] and in test [6] was inactive. The outcome in test [7] and in test [8] was inactive.
Take `CC(C)(C)c1ccc(CSc2cnn(C(C)(C)C)c(=O)c2Cl)cc1`: the compound was classed as inactive in test [1], in test [2], in test [5] and in test [7]. Besides, the AC50 is 9.03 µM (active) in test [3], 2.89 µM (active) in test [4], 1.08 µM (active) in test [6] and 6.27 µM (active) in test [8].
For the compound `CC(C)Oc1cc(-n2nc(C(C)(C)C)oc2=O)c(Cl)cc1Cl`, the AC50 in test [1] was 4.73 µM (active); in test [3] it was 2.52 µM (active); in test [4], 26 µM (active); in test [5], 19.8 µM (active); in test [6], 69.8 µM (active). Further, the result in test [2], in test [7] and in test [8] was inactive.
For the compound `COC(=O)N(OC)c1ccccc1COc1ccn(-c2ccc(Cl)cc2)n1`, the result in test [1], in test [2], in test [3], in test [6] and in test [7] was inactive. Also, the AC50 was 25 µM (active) in test [4], 77.8 µM (active) in test [5] and 66.7 µM (active) in test [8].
As to `CON(C)C(=O)Nc1ccc(Cl)c(Cl)c1`, the outcome in test [1], in test [2], in test [5], in test [7] and in test [8] was inactive. The AC50 is 85 µM (active) in test [3], 78.2 µM (active) in test [4] and 42 µM (active) in test [6].
Consider `CCCCC(CC)COC(=O)c1ccccc1C(=O)OCC(CC)CCCC` (centres undefined), for which the outcome in test [1], in test [2], in test [3], in test [4], in test [5] and in test [6] was inactive. In addition, the result in test [7] and in test [8] was inactive.
As for `CCNc1nc(Cl)nc(NC(C)C)n1`, the compound was called inactive in test [1], in test [2], in test [3], in test [4], in test [5] and in test [6]. The outcome in test [7] and in test [8] was inactive.
As for `Cc1ccc(-c2c(Cl)nc(C#N)n2S(=O)(=O)N(C)C)cc1`, the AC50 in test [1] was 8.98 µM (active); in test [2], 7.3 µM (active); in test [3], 4.39 µM (active); in test [5] it was 4.39 µM (active); in test [6], 50 µM (active); in test [7], 68.3 µM (active). Moreover, the compound was classed as inactive in test [4] and in test [8].
For `CCCCOC(=O)c1ccccc1C(=O)OCCCC`, the compound was classed as inactive in test [1], in test [2], in test [3], in test [4], in test [5] and in test [6]. Moreover, the compound was called inactive in test [7] and in test [8].
`COC(=O)c1ccccc1C(=O)OC`: the call in test [1], in test [2], in test [3], in test [4], in test [5] and in test [6] was inactive. Moreover, the outcome in test [7] and in test [8] was inactive.

The record behind these values is PubChem BioAssay (EPA / NIEHS).
